Screening data from PubChem.
The list is not random: actives were taken first. Their share in the collection is about 4.1%.
LMP1 NFkB inh: Epstein-Barr LMP1 NF-kappaB reporter inhibition; actives 0.69% (n = 350,000); inhibition, % at 12.5 µM; AID 504558; LMP1-induced NF-kappaB luciferase reporter cells, luminescence; in the data active = inhibition above about 41%;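 also: 0% = neutral control wells and 100% = reference inhibitor control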
TRPM1 prom inh: MITF TRPM1 promoter inhibition in SK-MEL-5 cells | inhibition, % at 12.5 µM | SK-MEL-5 TRPM1 promoter luciferase, 24 h | AID 488899 | actives 0.83% (n = 330,000);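 active = mean inhibition across replicates of 60% or more, whatever share of single replicates reaches that level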
Shn3 inh set2: Schnurri-3 reporter inhibition in Clone20 osteoblasts | Clone20 osteoblast Shn3 3'UTR firefly luciferase, 24 h | inhibition, % at 12.5 µM | actives 0.52% (n = 360,000);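 active = mean inhibition of at least 75% with every replicate also reaching 75%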;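 also: 0% = median of neutral control wells and 100% = pilot-screen positive control compound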
TROY signal inh: inhibitors of TROY-dependent NF-kB signaling. Q293 LMP1-TROYcd NF-kB luciferase reporter, 4 h. inhibition, % at 10 µM. actives 0.98% (n = 360,000). AID 1347056;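 active = compounds whose plate-normalised and pattern-corrected inhibition of the luciferase reporter signal at the single screening dose is 50% or more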
TWEAK-Fn14 inh: TWEAK-Fn14 signaling inhibition. TWEAK-stimulated Fn14 reporter cells, luciferase luminescence, 8 h. inhibition, % at 10 µM. actives 2% (n = 360,000); in the data active = inhibition above about 50%
Peg3 promoter: inhibitors of Peg3 promoter; HeLa PEG-Prom luciferase reporter, luminescence, overnight; actives 1.7% (n = 360,000); inhibition, % at 20 µM; AID 588405;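 active = inhibition of at least 50% at 20 µM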
* marks the source's active call; other numbers are inactive results; ? = inconclusive; nt = not tested or not shown.

SMILES | LMP1 NFkB inh | TRPM1 prom inh | Shn3 inh set2 | TROY signal inh | TWEAK-Fn14 inh | Peg3 promoter
CN(C)S(=O)(=O)c1cccc(NC(=O)CSc2ncnc3ccccc23)c1 | 5.4 | 8.4 | 23.7 | 38.3 | 64.0* | 10.4
CC(C)Oc1cccc(C(=O)NC(=S)Nc2ccccc2)c1 | -42.5 | -78.6 | -127.3 | 66.5* | 59.4* | -95.7
CCOc1ccc2nc(NC(=O)c3ccc(OCC4CCCO4)cc3)sc2c1 (configuration not stated) | 1.5 | -2.3 | 41.9 | 48.6 | 61.8* | -97.1
CCCCNC(=O)CSc1nnc(-c2c[nH]c3ccccc23)n1CC1CCCO1 (configuration not stated) | -2.4 | -2.4 | 8.9 | -6.7 | -2.5 | 7.0
O=[N+]([O-])c1ccc(O)c(C2CCCCC2)c1 | 3.2 | 2.7 | -1.8 | 61.2* | 52.4* | 38.5
C[C@@H]1CN([C@H](C)CO)C(=O)CCCn2cc(nn2)CO[C@H]1CN(C)C(=O)Nc1ccccc1C(F)(F)F | -1.5 | nt | 3.4 | 10.3 | 9.1 | 5.0
C=CSc1sc(Cl)c(N2CCOCC2)c1[N+](=O)[O-] | 6.2 | -23.2 | -59.0 | -2.7 | 4.0 | 21.1
COc1cccc2cc(C(=O)NC(C)c3ccccc3)c(=O)oc12 (configuration not stated) | 11.2 | -13.9 | -29.8 | -18.8 | -8.1 | -104.3
CCC(C)Nc1nc(-c2ccccn2)nc2ccccc12 (configuration not stated) | 48.1* | 27.0 | ? | -4.7 | -5.8 | 31.5
CCC(c1nnnn1-c1ccc2c(c1)OCCO2)N1CCN(c2ccc(F)cc2)CC1 (configuration not stated) | nt | nt | nt | 20.7 | 35.1 | nt
COc1cccc(C(=O)NC2CC3CCCC(C2)N3Cc2ccc(C)cc2)c1 (configuration not stated) | 5.3 | 8.4 | -7.3 | -0.6 | 8.5 | -7.4
O=C(CC[C@H]1O[C@@H](n2ccc(=O)[nH]c2=O)[C@H](O)[C@@H]1O)N[C@@H](Cc1ccccc1)C(=O)NCC1CCCO1 (some centres not stated) | nt | nt | 25.3 | 54.0* | -4.7 | -4.4
CN=c1scc(C)n1/N=C/c1ccc2c(c1)OCO2 | 21.3 | -9.7 | 11.9 | -55.3 | 52.6* | -38.6
COc1ccccc1C(=O)Nc1ccccc1SC(=O)c1ccccc1OC | -20.7 | -8.1 | -47.4 | 50.2* | 46.5 | -92.7
Cc1c(Cc2ccccc2)sc(/N=C/c2c(O)ccc3ccccc23)c1C(N)=O | -4.1 | -1.5 | -7.3 | 23.5 | 41.7 | 27.5
Cc1ccc(C(=O)N2CCc3ccccc32)cc1NC(=O)c1ccco1 | -0.1 | 16.3 | -6.0 | -2.6 | 89.0* | 10.9
c1ccc(CCc2nn3c(-c4ccncc4)nnc3s2)cc1 | 28.6 | -18.9 | 8.5 | 28.7 | 73.9* | -35.1
N#Cc1ccc(/C=C/C(=O)c2cccnc2)cc1 | 5.8 | 20.1 | 61.8 | 40.0 | -0.6 | 70.3*
COc1ccc(Nc2ccc([N+](=O)[O-])cc2[N+](=O)[O-])cc1 | -5.2 | 11.8 | -7.2 | -7.1 | 8.5 | 17.1
FC(F)(F)c1ccccc1-n1ccnc1 | -5.8 | 0.7 | -30.4 | 8.8 | 5.9 | 10.5
CCOC(=O)C1(C)CCCN1C(=O)c1cccs1 (configuration not stated) | nt | nt | -2.7 | 9.6 | 26.7 | 2.8
O=C(c1ccccn1)N1N=C2/C(=C/c3ccccc3)CCCC2C1c1ccccc1 (configuration not stated) | -8.7 | -0.1 | -8.2 | -9.7 | 9.2 | -3.1
c1ccc(CNCCCNCCCCNCCCNCc2ccccc2)cc1 | 9.4 | -3.0 | -23.0 | 10.5 | -18.3 | 110.1*
O=C(Nc1ccccn1)NC1CCCCC1 | 84.4* | -7.7 | -12.2 | -13.3 | -5.9 | -8.7
Cc1sc(NC(=O)c2sc3nc4c(C)cccc4cc3c2N)c(C#N)c1C | -42.1 | -42.5 | 21.3 | 9.6 | 15.9 | -3.1
SMILES | LMP1 NFkB inh | TRPM1 prom inh | Shn3 inh set2 | TROY signal inh | TWEAK-Fn14 inh | Peg3 promoter
CCCCNc1c(-c2ccc(OC)c(SC3CCCCC3)c2)nc2cnccn12 | 7.2 | -1.0 | 13.7 | 6.4 | 9.9 | 68.2*
Cc1c(Cl)cccc1NC(=O)Cn1c(-c2ccc(F)cc2)noc1=O | 0.0 | nt | 17.6 | 5.0 | 5.4 | 18.3
Cc1ccccc1NC(=S)NN1CCN(C)CC1 | -2.4 | 2.9 | -6.9 | nt | 73.9* | -2.0
Cc1nn(Cc2ccc(F)cc2)c(C)c1NC(=O)CCCn1nc([N+](=O)[O-])cc1C | -11.0 | -5.4 | -2.3 | -9.7 | 9.0 | -1.2
N#CC1=CC2CN(Cc3ccccc3)C1C1C(=O)N(c3ccccc3)C(=O)C21 (configuration not stated) | 0.3 | -2.6 | 13.0 | -5.3 | 7.5 | -4.7
COc1ccc(C(=O)/C=C2/C(=O)Nc3ccccc32)c(OC)c1 | 14.0 | 46.0 | 53.3 | 38.3 | -3.8 | 103.0*
C(=Cc1nc2ccccc2o1)c1ccc2c(c1)OCO2 | 45.2* | nt | 19.3 | 57.5* | 86.1* | -34.1
COC(=O)c1cc(CNC(=O)c2sccc2-c2ccccc2)ccc1OC | 2.5 | 7.6 | 13.7 | -6.7 | -1.8 | 20.2
Cc1cccc(Nc2ncnc3ccc(Br)cc23)c1 | 4.9 | -16.8 | 15.7 | 26.2 | 62.1* | 2.5
CN(C)S(=O)(=O)c1ccc(NC(=O)CNc2cc(S(=O)(=O)N3CCCC3)ccc2OCC(F)(F)F)cc1 | -0.2 | -5.8 | 16.7 | 10.2 | 2.9 | 13.8
CCOC(=O)c1c(CSc2ccc(CC)cc2)oc2ccc(O)c(CN(C)C)c12 | -14.8 | 45.1 | 89.6* | 26.4 | 28.2 | 97.6*
Cc1ccc(C2Nc3ccccc3NC3=C2C(=O)OC(C)C3)cc1 (configuration not stated) | 2.3 | 19.0 | 4.3 | 63.7* | 29.9 | 13.9
O=C1C=C(/C=C/C2C=CC=CC2)C[C@@H](c2ccc(Cl)cc2)C1 (some centres not stated) | -12.0 | -13.2 | -37.8 | -23.1 | -4.0 | -67.9
COc1ccc([C@H]2C[C@@H](O)[C@H](n3cc(COC(=O)c4ccccc4)nn3)CN2CC2CCCCC2)cc1 | 6.0 | nt | -17.4 | 3.5 | 11.6 | 52.2*
Nc1cc2nsnc2cc1Br | 2.0 | 70.1* | 72.4 | -5.4 | -4.2 | 40.9
Cc1ccc(C(=O)N(C)c2nnc(-c3ccncc3)s2)cc1 | -15.4 | -42.2 | -34.5 | -26.1 | -33.1 | -198.3
Cc1noc(C)c1NC(=O)N(C)C[C@@H]1OCc2cnnn2CCCC(=O)N([C@H](C)CO)C[C@@H]1C | -0.2 | nt | 13.7 | -12.6 | -6.0 | -10.6
CC1=C/C(=N\Nc2ccccc2[N+](=O)[O-])CC(C)(C)C1 | -2.8 | 6.5 | -22.1 | 58.4* | 12.4 | -14.6
COc1ccc(NC(=O)c2noc3c2CCC3)cc1 | 5.7 | -40.9 | -31.6 | -19.5 | 57.8* | -122.4
Cc1cc([N+](=O)[O-])ccc1NC(=O)CN1CCN(Cc2ccccc2)CC1 | 8.0 | 9.6 | 9.0 | -2.9 | -28.1 | 7.4
CCN(CC(=O)NCc1cccs1)S(=O)(=O)c1ccc(F)c(F)c1F | -3.2 | 0.1 | -11.0 | -17.6 | -10.6 | 8.7
Cc1c(C(=O)Nc2ccc3c(c2)OCCO3)cnn1C | 31.2 | 3.7 | -29.9 | 73.5* | 91.3* | 13.3
Cc1ccc(C#N)c(SCc2cc3c(cc2Cl)OCO3)n1 | -7.0 | -13.9 | 14.3 | -7.7 | -5.4 | 1.3
CC(C)N1CC(=O)N2CSCC2C1=O (configuration not stated) | nt | nt | nt | -5.0 | -11.2 | nt
